TDP1 cell CPT: DT40-hTDP1 cell growth loss with CPT. AID 686979. 12% of 420,000 active. chicken DT40 Tdp1-/-;hTDP1 cells + 20 nM CPT, ATP luminescence, 48 h. Potency, µM (highest dose often 46.2 µM), for the others: at the highest dose activity change, negative = growth inhibition, usual class: inhibitors; note: potency is the fitted concentration of half-maximal effect; nearly all actives have a fitted effect of over 55% in size
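Chicken DT40 Tdp1-/- cells stably complemented with human TDP1 were seeded at 400 cells/well in medium containing 20 nM camptothecin, exposed to pin-transferred compounds, and grown at 37 °C for at least 48 hr. Viability was read as ATP luminescence.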
IL-1B inflam inh: inhibitors of inflammasome signaling (IL-1 beta secretion); activity change, % at 57.5 µM; THP-1 LPS/ATP IL-1B secretion, AlphaLISA, 16 h; hits give low values; 4.7% of 360,000 active; AID 743279; in the data active = activity change below about -50%; inconclusive = mostly about -30% to -49%
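Secreted IL-1B measured by AlphaLISA bead assay after 16 h compound exposure of THP-1 cells; compounds (final up to 57.5 uM) added 1 h before LPS (250 ng/mL) and ATP (1.25 mM) stimulation; lower signal means less secretion.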
ALOX12 inh: inhibitors of human 12S-lipoxygenase ALOX12 | AID 1671190 | Potency, µM (highest dose often 108 µM), without a hit: at the highest dose activity change, negative = inhibition, most hits filed as inhibitors | purified 12hLO, xylenol orange hydroperoxide absorbance | 1.1% of 580,000 active | P18054; note: potency is the fitted concentration of half-maximal effect
Target sequence (P18054 whole entry, looked up): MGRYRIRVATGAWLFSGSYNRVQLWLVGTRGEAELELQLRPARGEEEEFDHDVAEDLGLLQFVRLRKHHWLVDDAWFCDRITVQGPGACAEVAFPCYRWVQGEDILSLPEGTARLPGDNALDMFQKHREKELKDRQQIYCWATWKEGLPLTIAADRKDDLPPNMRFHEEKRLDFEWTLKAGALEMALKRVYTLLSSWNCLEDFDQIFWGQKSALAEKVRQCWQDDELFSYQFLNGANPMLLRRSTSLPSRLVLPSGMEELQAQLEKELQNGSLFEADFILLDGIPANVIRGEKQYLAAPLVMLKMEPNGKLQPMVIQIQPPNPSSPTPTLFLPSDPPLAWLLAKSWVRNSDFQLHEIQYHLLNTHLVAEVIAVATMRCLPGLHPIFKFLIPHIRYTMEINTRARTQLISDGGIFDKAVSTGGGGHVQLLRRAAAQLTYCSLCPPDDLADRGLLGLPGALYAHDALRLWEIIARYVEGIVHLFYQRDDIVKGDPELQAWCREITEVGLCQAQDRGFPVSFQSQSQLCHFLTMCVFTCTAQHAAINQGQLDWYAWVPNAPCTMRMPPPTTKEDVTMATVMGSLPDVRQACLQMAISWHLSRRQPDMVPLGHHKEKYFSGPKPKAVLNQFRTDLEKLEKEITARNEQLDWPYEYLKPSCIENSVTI
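Purified human 12hLO at 150 nM in 25 mM Hepes, 0.01% Triton X-100, pH 7.0, preincubated 15 min at room temperature with compound. Reaction started with 40 uM arachidonic acid, 30 min at room temperature. Hydroperoxide measured by Fe-xylenol orange, 573/405 nm absorbance ratio.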
HT1080 IDH1KD tx: HT-1080 IDH1 knockdown cell toxicity (counter line); Potency, µM (titrated, usually from 46.1 µM), without a hit: at the top dose activity, negative = toxicity, most hits filed as cytotoxic; HT-1080 IDH1 knockdown viability, ATP luminescence, 48 h; 2% of 360,000 active;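 note: potency is the fitted concentration of half-maximal effect; 0% = DMSO wells and -100% = cell-free medium wells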
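% activity derives from luminescence (CellTiter-Glo), normalised to DMSO and no-cell wells. HT-1080-IDH1KD cells, 750/well, had 48 h compound exposure at 37 °C.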
HT1080NT lethal: kills 2HG-producing HT-1080-NT fibrosarcoma cells | 1.6% of 360,000 active | AID 686970 | HT-1080-NT fibrosarcoma viability, CellTiter-Glo ATP luminescence, 48 h | Potency, µM (highest dose often 46.1 µM), without a hit: top-dose activity, negative = less viability, usual class: cytotoxic;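 note: NT is the 2HG producing partner of a matched IDH1 knockdown line; potency is the fitted concentration of half-maximal effect; 0% = DMSO-treated cells and -100% = media-only wells without cells; nearly all actives have a fitted effect of over 55% in size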
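750 cells/well, RPMI + 5% FBS; 2 h settle, compound pin-transfer, 48 h at 37 degrees C. CellTiter-Glo 10 min RT, luminescence. Normalized to DMSO and media-only wells.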
DT40 TDP1 no CPT: qHTS for Inhibitors of human tyrosyl-DNA phosphodiesterase 1 (TDP1): qHTS in cells in absence of CPT; DT40 Tdp1-/- hTDP1 cells, no CPT, ATP luminescence, 48 h; Potency, µM (doses to about 46.2 µM), inactives show top-dose activity change, negative = growth inhibition, usual class: inhibitors; 15% of 420,000 active; note: potency is the fitted concentration of half-maximal effect; nearly all actives have a fitted effect of over 55% in size
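Chicken DT40 Tdp1-/- cells complemented with human TDP1, screened without camptothecin (DMSO vehicle only), 400 cells/well. Compounds pin-transferred, cells incubated at 37 °C for at least 48 hr. Growth read as ATP-dependent luminescence (CellTiter-Glo, 30 min at RT).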
* marks the source's active call; other numbers are inactive results; i = inactive; ? = inconclusive; nt = not tested or not shown; [ ] = another dose, or the depositor's remark. The entries come from a sample that favours hits as a whole. Unless noted, calls come from the whole dose curve; as a rule, active = well fitted curve in the direction sought with a large enough effect; inconclusive = small, poorly fitted or top-dose-only effect, or another doubt; inactive = no such curve, though single readings can be large; an effect the other way counts as inactive or inconclusive. Unless noted, % is set by controls: 0 for no effect and ±100 for the full control effect.

SMILES	TDP1 cell CPT	IL-1B inflam inh	ALOX12 inh	HT1080 IDH1KD tx	HT1080NT lethal	DT40 TDP1 no CPT
COc1ccc(C(=O)NCC2(COc3ccc(S(C)(=O)=O)cc3)C[C@@H](O)[C@@H](O)C2)cc1 (some centres not stated)	nt	nt	55%	nt	nt	nt
Cc1ccc([C@H]2C[C@@H](n3cc(C4CC4)nn3)[C@H](O)CN2C(=O)c2cccs2)cc1	0%	4	20%	3%	10%	-17%
COc1cc(CN(C2CCCCC2C)S(=O)(=O)c2ccc(S(=O)(=O)NC3CC3)cc2)cc(OC)c1OC (configuration not stated)	?	19	-2%	-5%	-5%	?
O=C(CSc1nc(Cl)nc2nc[nH]c12)NCCc1c[nH]c2ccc(F)cc12	nt	nt	-4%	nt	nt	nt
COc1ccc(C=O)c(OCc2cn(CC(=O)c3ccc(O)cc3)nn2)c1	-20%	13	1.3µM*	4%	3%	-10%
Cc1ccccc1Cn1cnc2ccccc21	18µM*	-10	0%	-11%	3%	21µM*
CCCN1C(=O)/C(=C\C=C2\N(CC)c3ccccc3C2(C)C)SC1=S	16µM*	6	-17%	4%	0%	13µM*
CCOC(=O)c1sc(NC(=O)C2c3ccccc3Oc3ccccc32)c(C#N)c1C	12µM*	nt	?	nt	nt	16µM*
COc1cc(C(=O)NC2(C(F)(F)F)NC(=O)N(c3ccccc3F)C2=O)cc(OC)c1OC (configuration not stated)	nt	nt	-12%	nt	nt	nt
C1CN(CC23CC4CC(CC(C4)C2)C3)CCO1	-21%	-1	126%	-5%	3%	16µM*
FC(F)(F)c1cccc(OCCN2CCN(Cc3ccccc3)CC2)c1	21µM*	13	?	0%	-5%	?
CC1CCCN(S(=O)(=O)c2ccc(NC(=O)Cc3ccc(S(=O)(=O)N4CCOCC4)s3)cc2)C1 (configuration not stated)	?	?	-24%	-8%	-9%	18µM*
Cc1cccc(-n2ncc3c2CCCC3NC(=O)CN2CCOC2=O)c1C (configuration not stated)	-1%	16	2%	24%	23%	8%
NC(=O)c1cccc(-c2coc3c(C(=O)NCc4cccnc4)cccc23)c1	21µM*	66	-21%	?	-18%	23µM*
CCOC(=O)C1C(=O)OC(C)(C)C1C(CC)C(=O)c1c(C)cc(C)cc1C (configuration not stated)	18µM*	59	?	4%	6%	9.2µM*
COc1cc(O)c(C(CCN2CCN(c3ccccc3)CC2)c2ccc3c(c2)OCO3)c(OC)c1 (configuration not stated)	23µM*	?	-21%	-24%	-15%	16µM*
NC(=O)C1CCN(C(=O)c2ccc3ccn(Cc4ccccc4)c3c2)CC1	nt	nt	12%	nt	nt	nt
CCOC(=O)C1=CCN(S(=O)(=O)c2ccccc2Cl)C1c1ccccc1 (configuration not stated)	?	42	-23%	-15%	-11%	23µM*
Cc1ccccc1-c1nn2c(=O)cc(CN3CCN(C(=O)c4ccc(C(C)(C)C)cc4)CC3)nc2s1	8.2µM*	nt	0%	nt	nt	7.3µM*
CCc1ccccc1-n1c(SCC(=O)NC(C)c2cc3ccccc3o2)nnc1N1CCOCC1 (configuration not stated)	nt	nt	-4%	nt	nt	nt
CCOc1ccc(-c2csc(Cn3c(CN4CCN(C)CC4)nc4ccccc4c3=O)n2)cc1	7.3µM*	-75*	?	-18%	-2%	8.2µM*
CS(=O)(=O)c1ccc(C(=O)OCC(=O)NC(=O)C2COc3ccccc3O2)cc1[N+](=O)[O-] (configuration not stated)	16µM*	-59*	?	0%	7%	18µM*
NC(c1csc(Nc2nncc3ccccc23)n1)C1CCCCC1 (configuration not stated)	5.8µM*	-78*	?	23µM*	21µM*	5.8µM*
Cc1nn(CCCC(=O)NCc2ccc(F)cc2)c(C)c1[N+](=O)[O-]	-14%	21	-11%	4%	0%	-21%
C#CCOCCOCCOCCNc1nc(N2CCN(C(=O)CCCCCCCCCCNC(=O)Cn3cc(CCCCCN)nn3)CC2)nc(N2CCN(C(=O)CCCCCCCCCCNC(=O)[C@@H](CCSC)n3cc(CCO)nn3)CC2)n1	?	-60*	nt	-15%	-12%	?
SMILES	TDP1 cell CPT	IL-1B inflam inh	ALOX12 inh	HT1080 IDH1KD tx	HT1080NT lethal	DT40 TDP1 no CPT
O=C(CN1CCCCC1)Nc1nc(-c2ccc(F)c(F)c2)cs1	?	-10	1%	-18%	-10%	?
COc1ccc(-c2nc(-c3ccc(NC(=O)c4ccc(Br)o4)cc3)no2)cc1OC	18µM*	-18	0%	?	?	6.5µM*
Cc1cc(C(=O)NNC(=S)NC(=O)c2ccccc2)cs1	nt	nt	28µM*	nt	nt	nt
CC(=O)N[C@H](Cc1c[nH]c2ccccc12)C(N)=O	3%	nt	nt	nt	nt	-2%
C/C(=N\NC(=O)C1CC1)c1ccccn1	nt	nt	9%	nt	nt	nt
Cc1cccc(NC2=C(Cl)C(=O)OC2OC(=O)c2ccco2)c1 (configuration not stated)	21µM*	-20	-10%	-9%	?	21µM*
C=CCn1c(=O)c2c(C)c(C)sc2n2c(Nc3ccccc3)nnc12	23µM*	-18	-2%	?	?	23µM*
COc1ccc(CNC(=O)COC(=O)c2cc(S(=O)(=O)N3CCOCC3)ccc2O)cc1OC	2%	20	?	16%	9%	-2%
O=C(c1cccc(N2C(=O)C3C4C=CC(C4)C3C2=O)c1)N1CCCc2ccccc21 (configuration not stated)	-9%	18	27%	13%	23%	?
CCOc1ccc(Cl)cc1CN(C)Cc1cc2n(n1)CCCNC2	nt	nt	-2%	nt	nt	nt
COCC(=O)N1CCC2(CCCN(Cc3nccs3)C2)CC1	-4%	nt	4%[57.4 µM]	nt	nt	-5%
COC[C@@H]1[C@H](C(=O)N2CCN(Cc3ccccc3)CC2)CCC(=O)N1C	nt	nt	45%	nt	nt	nt
CN(CCOc1ccccc1)C(=O)c1cc(S(=O)(=O)N2CCOCC2)c(Cl)cc1Cl	18µM*	-8	-9%	-15%	-11%	?
COc1ccc(-c2nn3c(-c4ccc(F)cc4)nnc3s2)cc1	-28%	?	7%	8%	10%	?
Clc1ccccc1-c1nnc(SCc2nc(-c3ccccc3)no2)n1-c1ccccc1	18µM*	nt	?	nt	nt	7.3µM*
CCn1cc(/C=N/NS(=O)(=O)c2ccc(OC)cc2)c(C)n1	10%	8	-5%	3%	-2%	-8%
CCn1nc(C(=O)OC(C(=O)c2c[nH]c3ccccc23)c2ccccc2)c2ccccc2c1=O (configuration not stated)	?	-7	-11%	?	?	-28%
NC(=S)N/N=C1\CCSc2ccc(Cl)cc21	21µM*	-2	0%	-7%	-11%	18µM*
O=S(=O)(c1ccc(Cl)s1)N1CCN(Cc2ccccc2)CC1	?	20	-4%	8%	9%	16µM*
C=C(C)COc1ccc2c(C)c(CCC(=O)NC3CCS(=O)(=O)C3)c(=O)oc2c1 (configuration not stated)	nt	nt	3%	nt	nt	nt
CCOC(=O)c1ccc(NC(=O)CSc2nc3cccnc3n2C)cc1	?	-19	0%	?	-14%	21µM*
